In article PMC10668032, “Altered binding affinity of SIX1-Q177R correlates with enhanced WNT5A and WNT pathway effector expression in Wilms tumor”:
The full ranking holds about 33,000 sequences; the median of “e-score” is about -0.053, and the highest 2% start at about 0.38. The sample holds the highest values, similar sequences and a random draw of the others, so the mix is not that of the screen.

Each sequence was assayed against T1, SIX1 homeodomain (reference allele) (human, UniProt Q15475 108-198) (assay: universal protein binding microarray; Universal all-10-mer PBM (8x60K, AMADID 030236), 300 nM GST-tagged protein, Alexa Fluor 488 anti-GST; buffer, salt, pH and temperature not stated (as in Berger); high values mean tight binding). Conditions: protein: ivt; tags: N-terminal GST; dsDNA, one strand shown.
T1 sequence: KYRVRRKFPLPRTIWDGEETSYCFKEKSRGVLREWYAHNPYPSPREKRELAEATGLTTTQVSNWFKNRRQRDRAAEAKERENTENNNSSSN
Summary of the method: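 Binding was expressed as 8-mer E-scores calculated with the Universal PBM Analysis Suite. The GST-tagged homeodomains, made by in vitro transcription/translation, were applied in duplicate at 300 nM final concentration to universal 'all 10-mer' protein binding microarrays (8×60K format).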
ATGTATAA was tested, and the binding signal was 0.154 ± 0.0486 E-score.
For GGATCTAA, the binding signal was 0.285 ± 0.00708 E-score.
In the case of AGATCCAT, the binding signal is reported as 0.254 ± 0.00332 E-score.
Work on CCTGAGAC yielded a binding signal of 0.168 ± 0.0173 E-score.
ATCCCGAC showed a binding signal of 0.238 ± 0.0448 E-score.
AAACGGAT gave a binding signal of 0.364 ± 0.0337 E-score.
CTATCACC showed a binding signal of 0.35 ± 0.0258 E-score.
GTAATCTA was tested, and the binding signal was 0.15 ± 0.0468 E-score.
Work on CCGGTATA yielded a binding signal of 0.343 ± 0.0129 E-score.
Sequence ACTATATC has a binding signal of 0.367 ± 0.0339 E-score.
Work on GCGTGATA yielded a binding signal of 0.437 ± 0.0364 E-score.
ATCAGATA showed a binding signal of 0.378 ± 0.0255 E-score.
ATCCCCCA was tested, and the binding signal was 0.392 ± 0.0226 E-score.
CGGTATAC was tested, and the binding signal was 0.393 ± 0.00578 E-score.
For ATACTTCG, the binding signal was 0.304 ± 0.058 E-score.
In the case of ATCTCACC, the binding signal is reported as 0.335 ± 0.0374 E-score.
With CATGTGAG the binding signal was 0.152 ± 0.0831 E-score.
CCCGTATC gave a binding signal of 0.469 ± 0.0109 E-score.
For CGTATATC, the binding signal was 0.336 ± 0.0303 E-score.
ATGATCGG gave a binding signal of 0.294 ± 0.0125 E-score.
ACAGTATA was tested, and the binding signal was 0.287 ± 0.0542 E-score.
With ATAGGATC the binding signal was 0.367 ± 0.0232 E-score.
ACCGTATA gave a binding signal of 0.278 ± 0.0281 E-score.
ACACCTCC showed a binding signal of 0.347 ± 0.0177 E-score.
AGATACGC gave a binding signal of 0.349 ± 0.00878 E-score.
For ACTCGATA, the binding signal was 0.303 E-score.
Sequence GTATGAAC has a binding signal of 0.208 ± 0.0436 E-score.
In the case of CTGATCTC, the binding signal is reported as 0.312 ± 0.016 E-score.
GGACACGA was tested, and the binding signal was 0.176 ± 0.0225 E-score.
With TATCGCAA the binding signal was 0.33 ± 0.0108 E-score.
Work on CGATACGC yielded a binding signal of 0.434 ± 0.00646 E-score.
ACTCAGGG gave a binding signal of 0.266 ± 0.0829 E-score.
For AGGTGTAT, the binding signal was 0.377 ± 0.0149 E-score.
For CCATACAC, the binding signal was 0.174 ± 0.121 E-score.
ATCGGGTG was tested, and the binding signal was 0.32 ± 0.0738 E-score.
GCGATCTA was tested, and the binding signal was 0.218 ± 0.0326 E-score.
For GTATATGA, the binding signal was 0.225 ± 0.0139 E-score.
Work on CCCCGTAG yielded a binding signal of 0.176 ± 0.139 E-score.
GGCGATCA was tested, and the binding signal was 0.338 ± 0.00739 E-score.
Work on GGTATAAC yielded a binding signal of 0.301 ± 0.0179 E-score.
Work on ATACCACG yielded a binding signal of 0.291 ± 0.0123 E-score.
Sequence AGATACTA has a binding signal of 0.316 ± 0.0687 E-score.
Work on ATACCCAC yielded a binding signal of 0.392 E-score.
CTCTATCC showed a binding signal of 0.216 ± 0.0113 E-score.
Work on AAGGATAT yielded a binding signal of 0.365 ± 0.0541 E-score.
With AATCGATA the binding signal was 0.335 ± 0.0577 E-score.
AGATCTCG gave a binding signal of 0.214 ± 0.0497 E-score.
Sequence ATGGTATC has a binding signal of 0.469 ± 0.00713 E-score.
GCCATATA was tested, and the binding signal was 0.215 ± 0.0356 E-score.
In the case of GTGCGATA, the binding signal is reported as 0.36 ± 0.0111 E-score.
Sequence ATACCCTC has a binding signal of 0.441 ± 0.0106 E-score.
For ATCCGGAA, the binding signal was 0.295 ± 0.0493 E-score.
TATATTCA was tested, and the binding signal was 0.166 ± 0.0205 E-score.
AGTGTCAA was tested, and the binding signal was 0.168 ± 0.0652 E-score.
With ATTGATAC the binding signal was 0.465 ± 0.0161 E-score.
CCCATCCG showed a binding signal of 0.191 ± 0.101 E-score.
Work on TACGGATA yielded a binding signal of 0.401 ± 0.0137 E-score.
CCCTATCA gave a binding signal of 0.429 ± 0.0145 E-score.
CTGTGATC was tested, and the binding signal was 0.328 ± 0.00414 E-score.
With GACACTGA the binding signal was 0.161 ± 0.0506 E-score.
For CCGATCGG, the binding signal was 0.319 ± 0.0282 E-score.
With TACAGATA the binding signal was 0.267 ± 0.0119 E-score.
GATATTAA showed a binding signal of 0.31 ± 0.0894 E-score.
CTCGTGTA gave a binding signal of 0.158 ± 0.00844 E-score.
CCAAGATC was tested, and the binding signal was 0.22 ± 0.0354 E-score.
For TATCCGAA, the binding signal was 0.334 ± 0.0355 E-score.
Work on GATTATAA yielded a binding signal of 0.165 ± 0.0198 E-score.
Work on GTGTCCCA yielded a binding signal of 0.204 ± 0.0515 E-score.
AACCATCT gave a binding signal of 0.154 ± 0.0503 E-score.
In the case of AGGATAAA, the binding signal is reported as 0.16 ± 0.041 E-score.
Sequence TGATACAA has a binding signal of 0.337 ± 0.0251 E-score.
With GTGTGTGA the binding signal was 0.174 ± 0.0383 E-score.
ATCGGCGA showed a binding signal of 0.263 ± 0.0285 E-score.
CATATCCA gave a binding signal of 0.348 ± 0.0227 E-score.
In the case of ATGGGATC, the binding signal is reported as 0.368 ± 0.0389 E-score.
For GATATTGC, the binding signal was 0.323 ± 0.0993 E-score.
CTATCACA showed a binding signal of 0.311 ± 0.0251 E-score.
Work on GAGTGATC yielded a binding signal of 0.336 ± 0.0148 E-score.
Work on GTATCAGA yielded a binding signal of 0.466 ± 0.0136 E-score.
Sequence AAGATCCC has a binding signal of 0.243 ± 0.0194 E-score.
In the case of ACACCCTA, the binding signal is reported as 0.31 ± 0.00433 E-score.
CCGCGGTA showed a binding signal of 0.194 ± 0.102 E-score.
For GATCATCC, the binding signal was 0.41 ± 0.0124 E-score.
Work on ATCACCCG yielded a binding signal of 0.397 ± 0.0282 E-score.
CAAATATC was tested, and the binding signal was 0.21 ± 0.0519 E-score.
Work on CACGTATC yielded a binding signal of 0.433 ± 0.00889 E-score.
AAGATACC was tested, and the binding signal was 0.426 ± 0.0219 E-score.
